Several values for one entry are separate records, joined by “and”; a condition that tells them apart may be missing. Equal entries are not always repeated. The panel holds about 83,000 compounds, 20% with a hit somewhere; the sample as a whole holds those more often.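 Percent growth is the endpoint: 0 to 100 indicates growth inhibition (40 means 60% inhibition), 0 means no net growth, and negative values indicate cell death.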 Activity calls are given as the source filed them. The calls were made as follows: active = growth percent below 10; inactive = the rest.
Key:
Assay in all cases: NCI-60 one-dose screen, 48 h (100 = growth as untreated, 0 = no growth, -100 = all killed)
Settings in all cases: 10 µM unless noted
NCI-H23 lung = system: NCI-H23 lung
NCI-H226 lung = system: NCI-H226 lung
NCI-H322M lung = system: NCI-H322M lung
HOP-62 NSCLC = system: HOP-62 NSCLC
NCI-H460 lung = system: NCI-H460 lung
HOP-92 NSCLC = system: HOP-92 NSCLC
NCI-H522 lung = system: NCI-H522 lung
A549/ATCC NSCLC = system: A549/ATCC NSCLC
786-0 renal = system: 786-0 renal
COLO 205 colon = system: COLO 205 colon
DU-145 prostate = system: DU-145 prostate
K-562 leukemia = system: K-562 leukemia
MALME-3M melanoma = system: MALME-3M melanoma
MDA-MB-231 breast = system: MDA-MB-231 breast
RXF 393 renal = system: RXF 393 renal
SF-268 CNS = system: SF-268 CNS
SF-295 CNS = system: SF-295 CNS
SF-539 CNS = system: SF-539 CNS
UACC-257 melanoma = system: UACC-257 melanoma
M14 melanoma = system: M14 melanoma

Structure (SMILES) | growth (NCI-H23 lung) | growth (NCI-H226 lung) | growth (NCI-H322M lung) | growth (HOP-62 NSCLC) | growth (NCI-H460 lung) | growth (HOP-92 NSCLC) | growth (NCI-H522 lung) | growth (A549/ATCC NSCLC) | growth (786-0 renal) | growth (COLO 205 colon) | growth (DU-145 prostate) | growth (K-562 leukemia) | growth (MALME-3M melanoma) | growth (MDA-MB-231 breast) | growth (RXF 393 renal) | growth (SF-268 CNS) | growth (SF-295 CNS) | growth (SF-539 CNS) | growth (UACC-257 melanoma) | growth (M14 melanoma)
CCN1C(=O)/C(=c2\sc3n(c2=O)C2C(NN=3)N(CC)C(=O)N2CC)c2ccccc21 (stereo not given) | 34.5% (inactive) | 103% (inactive) | 46.5% (inactive) | 32.1% (inactive) | 4.65% (active) | 39.2% (inactive) | 19.9% (inactive) | 32.8% (inactive) | 30.9% (inactive) | -11.5% (active) | 7% (active) | 7.63% (active) | 49.5% (inactive) | 23.9% (inactive) | -7.21% (active) | 61.7% (inactive) | 9.43% (active) | -20.9% (active) | 96.5% (inactive) | 46.2% (inactive)
Nc1c(C(=O)Nc2ccncc2)sc2nc3c(cc12)CCCCCCCC3 | -63.2% (active) | 17.6% (inactive) | -54.4% (active) | -74.2% (active) | -66.7% (active) | -76.2% (active) | -84.9% (active) | -62.7% (active) | -93.9% (active) | -83.2% (active) | -75.5% (active) | -52% (active) | -84.6% (active) | -72.7% (active) | -80.6% (active) | -62.4% (active) | -77% (active) | -91.7% (active) | -75.7% (active) | -80.1% (active)
O=Nc1c(O)ccc2ccccc12 | 89.7% (inactive) | 93.2% (inactive) and 97.4% (inactive) | 97.1% (inactive) | 117% (inactive) and 101% (inactive) | 96.4% (inactive) and 106% (inactive) | 66% (inactive) and 87.1% (inactive) | 41.8% (inactive) and 86.2% (inactive) | 72.2% (inactive) and 100% (inactive) | 92.1% (inactive) and 104% (inactive) | 71.1% (inactive) and 110% (inactive) | 83.9% (inactive) and 113% (inactive) | 51% (inactive) and 87.7% (inactive) | 33.3% (inactive) and 122% (inactive) | 57.4% (inactive) and 62.7% (inactive) | 80.5% (inactive) and 102% (inactive) | 49.6% (inactive) and 103% (inactive) | 91.3% (inactive) and 109% (inactive) | 94.9% (inactive) and 104% (inactive) | -51.3% (active) and 80.8% (inactive) | 49.6% (inactive) and 104% (inactive)
O=C(/C=C\c1ccc(Cl)c(Cl)c1)c1ccccc1 | 89.1% (inactive) | 88.2% (inactive) and 92.3% (inactive) | 107% (inactive) | 100% (inactive) and 91.4% (inactive) | 101% (inactive) and 100% (inactive) | 70.7% (inactive) | 81% (inactive) and 87.1% (inactive) | 86.7% (inactive) and 93.1% (inactive) | 84.9% (inactive) and 104% (inactive) | 99.9% (inactive) and 121% (inactive) | 84.3% (inactive) and 109% (inactive) | 32.7% (inactive) and 95.9% (inactive) | 104% (inactive) and 115% (inactive) | 108% (inactive) and 99.7% (inactive) | 86.3% (inactive) and 110% (inactive) | 98.4% (inactive) and 103% (inactive) | 97.5% (inactive) and 99.2% (inactive) | 111% (inactive) and 110% (inactive) | 97.7% (inactive) | 97.2% (inactive) and 115% (inactive)
O=C1/C(=C/c2ccccc2)CN(C(=O)C(Cl)Cl)C/C1=C\c1ccccc1 | -56.5% (active) | 95.6% (inactive) | 37.4% (inactive) | 75.2% (inactive) | -29.7% (active) | 41.8% (inactive) | -0.507% (active) | 20.8% (inactive) | -15.8% (active) | -1.12% (active) | -14.3% (active) | 2.57% (active) | -38.5% (active) | -3.43% (active) | -35.2% (active) | 35.7% (inactive) | -1.45% (active) | -14.9% (active) | 25% (inactive) | -27.6% (active)
COc1nc2ccc(C)cc2cc1/C=[N+](\[O-])c1ccccc1 | 93.8% (inactive) | 73.6% (inactive) | 85.1% (inactive) | 81.7% (inactive) | 98.9% (inactive) | 72.5% (inactive) | 84.6% (inactive) | 92.4% (inactive) | 103% (inactive) | 96% (inactive) | 95.5% (inactive) | 33.6% (inactive) | 94% (inactive) | 78% (inactive) | 101% (inactive) | 86.2% (inactive) | 90.3% (inactive) | 89.8% (inactive) | 95.7% (inactive) | 86.8% (inactive)
C=C(C)[C@@H]1CC[C@]2(C(=O)N3CCN(C)CC3)CC[C@]3(C)[C@H](CC[C@@H]4[C@@]5(C)CC(CCCNC(C)=O)(CCCNC(C)=O)[C@H](OC(C)=O)C(C)(C)[C@@H]5CC[C@]43C)[C@@H]12 | 98.2% (inactive) | 99.1% (inactive) | 105% (inactive) | 103% (inactive) | 99.5% (inactive) | 98.2% (inactive) | 96.3% (inactive) | 102% (inactive) | 99.8% (inactive) | 106% (inactive) | 108% (inactive) | 81.1% (inactive) | 98% (inactive) | 108% (inactive) | 109% (inactive) | 98.9% (inactive) | 99.4% (inactive) | 101% (inactive) | 109% (inactive) | 104% (inactive)
O=C(CN1C(=O)S/C(=C\C(Cl)=C\c2ccccc2)C1=O)NCCCn1ccnc1 | 24% (inactive) | 41.9% (inactive) | 90.8% (inactive) | 84.9% (inactive) | 68.5% (inactive) | 52.5% (inactive) | -3.5% (active) | 85.2% (inactive) | 9.43% (active) | 4.93% (active) | 31.5% (inactive) | 5.22% (active) | 25.4% (inactive) | 21.5% (inactive) | -25.9% (active) | 86.7% (inactive) | 79.8% (inactive) | 15.2% (inactive) | 75.1% (inactive) | 21.3% (inactive)
O=C(O)C1C2CCC1C(O)C2 (stereo not given) | 99.1% (inactive) and 99.6% (inactive) | 94.5% (inactive) | 115% (inactive) and 97.6% (inactive) | 87.9% (inactive) and 112% (inactive) | 112% (inactive) and 111% (inactive) | 108% (inactive) and 97.6% (inactive) | 87.6% (inactive) and 98.6% (inactive) | 102% (inactive) and 100% (inactive) | 98.2% (inactive) and 96.5% (inactive) | 102% (inactive) and 106% (inactive) | 100% (inactive) and 108% (inactive) | 107% (inactive) and 92.7% (inactive) | 109% (inactive) and 86.3% (inactive) | 103% (inactive) and 113% (inactive) | 111% (inactive) and 116% (inactive) | 97.7% (inactive) and 101% (inactive) | 108% (inactive) and 121% (inactive) | 94.9% (inactive) and 101% (inactive) | 100% (inactive) and 103% (inactive) | 98.8% (inactive) and 95.4% (inactive)
OCCN1CCN(c2cc(-c3cccc(OC(F)(F)F)c3)nc3ccc(N4CCCC4)cc23)CC1 | 74.4% (inactive) | 70.1% (inactive) | 80% (inactive) | 48.4% (inactive) | 11.3% (inactive) | 34.1% (inactive) | 66.4% (inactive) | 36.2% (inactive) | 63.1% (inactive) | -18.8% (active) | 58% (inactive) | -10.2% (active) | 34.6% (inactive) | 58.2% (inactive) | 51% (inactive) | 66.6% (inactive) | 72.5% (inactive) | 66.4% (inactive) | 65.2% (inactive) | 27.5% (inactive)
Clc1cccc(Nc2ncnc3ccc(-c4cncc(-n5cnnn5)c4)cc23)c1 | 80% (inactive) | 73% (inactive) | 15.2% (inactive) | 83% (inactive) | 81.6% (inactive) | 21.7% (inactive) | 49.2% (inactive) | 55.7% (inactive) | 42.9% (inactive) | 87.9% (inactive) | 43.5% (inactive) | 71.5% (inactive) | 88.2% (inactive) | 67.3% (inactive) | 48.4% (inactive) | 70.6% (inactive) | 76.9% (inactive) | 87.3% (inactive) | 92.9% (inactive) | 53.2% (inactive)
C=C(C)[C@@H]1CC[C@]2(C)[C@H](CC(=O)N[C@H]3[C@@H]4C[C@](C)(C(=O)OC)CC[C@]4(C)CC[C@]32C)[C@@]1(C)CCC#N | 92.7% (inactive) | 78.1% (inactive) | 103% (inactive) | 110% (inactive) | 96.8% (inactive) | 69.3% (inactive) | 71.3% (inactive) | 94.2% (inactive) | 107% (inactive) | 86.9% (inactive) | 94.4% (inactive) | 50.3% (inactive) | 86.7% (inactive) | 79.7% (inactive) | 83% (inactive) | 81.2% (inactive) | 81.2% (inactive) | 95.9% (inactive) | 83.7% (inactive) | 86.8% (inactive)
[2H]C([2H])([2H])Oc1cc(F)ccc1/C=C/C(=O)/C=C(/C=C/c1ccc(F)cc1OC([2H])([2H])[2H])OB(F)F | 26.2% (inactive) | 63.4% (inactive) | 82% (inactive) | 102% (inactive) | 49.7% (inactive) | 83.2% (inactive) | 31.4% (inactive) | 58.3% (inactive) | 44.3% (inactive) | 21.3% (inactive) | 30.5% (inactive) | 18% (inactive) | 33.1% (inactive) | 53% (inactive) | 1.06% (active) | 56.7% (inactive) | 59.5% (inactive) | 93.2% (inactive) | 48.9% (inactive) | 8.14% (active)
Brc1ccc(/C=C(/C2=NCCN2)n2ccc3ccccc32)cc1 | 87% (inactive) | 62.1% (inactive) | 75.7% (inactive) | 68.3% (inactive) | 76.4% (inactive) | 34.3% (inactive) | 62.7% (inactive) | 77.9% (inactive) | 81.6% (inactive) | 64.8% (inactive) | 63.1% (inactive) | 45.7% (inactive) | 75.4% (inactive) | 58.9% (inactive) | 50.6% (inactive) | 77.7% (inactive) | 85.1% (inactive) | 88.8% (inactive) | 78.8% (inactive) | 65.1% (inactive)

Source: PubChem BioAssay (NCI)
